Experimental data: PubChem BioAssay

experiment: reversal of MRP1-mediated doxorubicin resistance, pilot screen, H69AR cells, doxorubicin co-treatment (AID 601); details: H69AR cells, CellTiter-Glo, 72 h; compound alone cytotoxicity; at 10 µM

Row | Structure (SMILES) | viability [%]
1 | CC(C)(C)Cc1nc(-c2ccccn2)no1 | 100
2 | CC1CCc2cc(F)cc3c(O)c(C(=O)NCC4CCCO4)c(=O)n1c23 (stereo not given) | 85.6
3 | Cn1cnnc1SCC(=O)Nc1sc2c(c1C#N)CCCCC2 | 95.2
4 | CCCCCOC(=O)C1=C(C)N(C)C(=O)NC1c1cc(Br)c(O)c(OC)c1 (stereo not given) | 83.2
5 | COC(=O)c1cnc2c(C(F)(F)F)cccc2c1OC | 98.4
6 | O=C(COc1ccccc1)NCCSCc1ccco1 | 89.3
7 | CCOC(=O)C(NC(=O)c1ccc(OC)cc1)(N1CCOCC1)C(F)(F)F (stereo not given) | 100
8 | Cc1ccc(S(=O)(=O)N2CCC(C(=O)N[C@@H](Cc3ccccc3)C(=O)O)CC2)cc1 | 86.9
9 | COC(=O)c1cc(OC)c(OCc2cc(C(=O)OC)oc2C)c(OC)c1 | 90.7
10 | O=C(Nc1cccc(O)c1)c1ccccc1 | 95.2
11 | Cn1c(=O)c2c(nc(SCCCC#N)n2Cc2ccccc2F)n(C)c1=O | 71.2
12 | Cc1cc(=O)oc2ccc(OCC(=O)N3CCC(C)CC3)cc12 | 96.3
13 | CC(C(=O)N1CCCCC1)n1ncn2cccc2c1=O (stereo not given) | 102
14 | O=C(Nc1ccccc1C(=O)NCC1CCCO1)c1ccco1 (stereo not given) | 98.7
15 | Cc1cc(C)n(CC2CC(=O)N(c3ccc(Cl)c(Cl)c3)C2=O)n1 (stereo not given) | 104
16 | CC(=O)c1cn(CC(=O)NCc2ccc3c(c2)OCO3)c2ccccc12 | 99
17 | Cc1ccc(S(=O)(=O)n2nc(OC(=O)c3ccco3)cc2N)cc1 | 88.8
18 | O=C(Cc1cccs1)Nc1ccccc1C(=O)O | 103
19 | CC1CCN(S(=O)(=O)c2ccc3[nH]cc(C(=O)NCCN4CCOCC4)c(=O)c3c2)CC1 | 96.4
20 | CC(C)(C)NC(=O)NC(=O)COc1ccccc1C#N | 106

Row | Structure (SMILES) | viability [%]
21 | COc1ccccc1NC(=O)C1=C(C)Nc2ncnn2C1c1ccc(C)o1 (stereo not given) | 99.3
22 | COc1cccc(NC(=O)CSc2nnc(-c3cc(-c4ccccn4)nc4ccccc34)o2)c1 | 76.4
23 | O=C(Nc1ccc2c(c1)nc1n2CCSC1)c1ccccc1 | 92.7
24 | O=C(O)c1cc(/C=N\O)ccc1OCc1ccccc1 | 103
25 | CC(=O)Nc1cccc(OCC(O)Cn2cnc3ccccc32)c1 (stereo not given) | 97.9
26 | Cc1cc(/C=N/n2cnnc2)c(C)n1-c1ccc(Cl)cc1Cl | 90.6
27 | CC1CN(C(=O)CSc2nnc(-c3ccncc3)n2-c2ccccc2)CC(C)O1 (stereo not given) | 97.6
28 | CCn1cc(S(=O)(=O)CC(=O)Nc2ccc(OC)cc2)c2ccccc21 | 91.8
29 | O=C(c1ccco1)N1CCN(S(=O)(=O)c2ccc(C3CCCCC3)cc2)CC1 | 85.6
30 | CC(C(=O)N1CCOCC1)N1c2cccc3cccc(c23)S1(=O)=O (stereo not given) | 93.5
31 | CCOc1ccc(C2/C(=C(/O)c3ccc(OC)cc3)C(=O)C(=O)N2c2cc(C)on2)cc1OC (stereo not given) | 89.4
32 | COC(=O)c1cccc(S(=O)(=O)N2CCN(c3nc4ccccc4s3)CC2)c1 | 81
33 | CSC1=C(C#N)C(c2ccc(Cl)cc2)C2=C(CC(C)(C)CC2=O)N1 (stereo not given) | 66
34 | CCOc1ccccc1NC(=O)CN(c1ccc(C)cc1)S(=O)(=O)c1c(C)noc1C | 81
35 | Cc1ccc(C2N(c3ccc(Cl)c(Cl)c3)C(=O)C3CCCN32)o1 (stereo not given) | 96.2
36 | Cc1ccc2[nH]cc(C(=O)CN3CCC4(CC3)OCCO4)c2c1 | 92.2
37 | O=S1(=O)CC(N2CCCCC2)C(N2CCCCC2)C1 (stereo not given) | 95.3
38 | C=CCn1c(N)c(C(=O)NCCC2=CCCCC2)sc1=S | 83.2
39 | COc1cc(OC)cc(-n2nnnc2SCC(=O)N2CCCC2)c1 | 87.4
40 | Cc1cc2oc(=O)cc(CN3CCN(Cc4ccc5c(c4)OCO5)CC3)c2cc1C | 80.6
